Results from ChEMBL document CHEMBL3433997, “St. Jude Leishmania screening dataset” (2016).

Key:
Type in all cases: functional
[1] = target: Solute carrier family 2, facilitated glucose transporter member 1 (Homo sapiens) (UniProt P11166); experiment: ST_JUDE_LEISH: Cytotoxicity at 2uM final concentration against transgenic Leishmania Mexicana promastigotes LmGLUT1 that are glucose transport deficient and complemented with the human glucose transporter GLUT1. Activity is measured by DNA content using SYBR green in vitro
[2] = target: Hexose transporter 1 (Plasmodium falciparum) (UniProt O97467); experiment: ST_JUDE_LEISH: Cytotoxicity at 2uM final concentration against transgenic Leishmania Mexicana promastigotes LmPfHT that are glucose transport deficient and complemented with the Plasmodium falciparum hexose transporter. Activity is measured by DNA content using SYBR green in vitro
[3] = target: Glucose transporter (Leishmania mexicana) (UniProt O61059); experiment: ST_JUDE_LEISH: Cytotoxicity at 2uM final concentration against transgenic Leishmania Mexicana promastigotes LmGT2 that are glucose transport deficient and complemented with the L. Mexicana glucose transporter 2. Activity is measured by DNA content using SYBR green in vitro

Solute carrier family 2, facilitated glucose transporter member 1 (Homo sapiens), sequence (P11166 whole entry): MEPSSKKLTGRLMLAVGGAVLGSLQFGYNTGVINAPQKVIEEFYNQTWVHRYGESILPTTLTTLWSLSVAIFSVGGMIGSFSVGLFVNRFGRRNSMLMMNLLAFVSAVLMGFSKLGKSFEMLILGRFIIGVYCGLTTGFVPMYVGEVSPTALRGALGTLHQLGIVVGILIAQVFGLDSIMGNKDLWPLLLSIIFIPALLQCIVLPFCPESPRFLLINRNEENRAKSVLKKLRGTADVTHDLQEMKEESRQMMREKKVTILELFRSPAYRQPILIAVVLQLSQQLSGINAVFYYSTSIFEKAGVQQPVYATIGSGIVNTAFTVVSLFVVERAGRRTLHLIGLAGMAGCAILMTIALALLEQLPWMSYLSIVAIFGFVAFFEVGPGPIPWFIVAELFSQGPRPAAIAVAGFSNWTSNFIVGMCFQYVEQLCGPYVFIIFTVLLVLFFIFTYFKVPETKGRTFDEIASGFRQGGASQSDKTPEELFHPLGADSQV

Structure (SMILES) | inhibition [1] | inhibition [2] | inhibition [3]
CN(CCN(C)C(=O)NCc1ccccc1)C(=O)NCc1ccccc1 | 3.05% | 3.69% | 3.75%
COc1ccc2nccc([C@@H](O)CN3CCC(NCc4cc5cccnc5[nH]4)CC3)c2n1 | 15.5% | 14.9% | 3.26%
CC1CCNc2ccc(Cc3cnc(N)nc3N)cc21 (stereo not drawn) | 2.12% | 1.47% | 2.05%
COc1c(CCNCCCCNCCc2cc(Cl)c3ccccc3c2OC)cc(Cl)c2ccccc12 | 102% | 100% | 105%
CC(=O)Nc1nc(C(=O)Nc2ccc(-c3cccc(-c4nc5cc(C(F)(F)F)ccc5[nH]4)c3)cc2)cs1 | 0.32% | 2.2% | 0.81%
COc1ccccc1Cn1ccnc1SCC(=O)Nc1cccc(C(F)(F)F)c1 | 0.58% | 0.38% | -0.75%
COc1ccc(CNC(=O)c2cc3c(=O)n4ccccc4nc3n(CCc3ccccc3)c2=N)cc1 | 15.5% | 12% | 9.96%
CCOc1ccc(C=CC(=O)Nc2ccc3nc(N4CCN(C)CC4)cc(C)c3c2)cc1OC | 3% | 3.77% | 1.18%
CCCCCCn1c(Sc2ccc(C#N)c([N+](=O)[O-])c2)nnc1-c1cccs1 | 5.52% | 6.91% | -0.09%
O=C(Nc1ccc2nccc(N3CCN4CCC[C@H]4C3)c2c1)c1ccc(Cl)c(Cl)c1 | 1.13% | 1.72% | -1.03%
CNC(=O)c1cnc(Nc2ccc(OCC(O)CN(C)C)cc2)nc1Nc1cccc(OC)c1 (stereo not drawn) | 3.9% | -2.08% | 4.47%
CCCCN1CCN(c2cc(NS(=O)(=O)c3cccc(C(=O)Nc4ccc(C(F)(F)F)cc4)c3)ccc2OC)CC1 | 0.33% | -1.12% | -1.22%
CCOC(=O)N[C@@H]1CN[C@@H](C#Cc2cc3c(Nc4ccc(OCc5cccc(F)c5)c(Cl)c4)ncnc3s2)C1 | -1.82% | 0.54% | 0.09%
CCCNCCc1ccc(NS(=O)(=O)c2cccc(-c3ccc(Cl)cc3)c2)cc1 | 1.93% | 0.61% | 1.01%
CCC(=O)c1c(C)n(-c2ncnc3c2nc(C)n3-c2ccc(C)cc2C)c2ccccc12 | 4.6% | 1.9% | 3.62%
[O-][s+]1c(Cl)c(-c2ccc(Cl)cc2)c2ccc(Cl)cc21 (stereo not drawn) | 6.36% | 8.82% | 3.59%
N=C(N)Nc1nc(-c2cccc(NC(=O)NCc3cccc4ccccc34)c2)cs1 | 1.1% | -0.38% | 0.66%
Cc1cccc(C)c1CNc1ccnc2cc(C#N)ccc12 | 3.83% | 3.15% | 2.98%

Structure (SMILES) | inhibition [1] | inhibition [2] | inhibition [3]
CN1CCCC1CCOc1ccc2c(c1)N(C(=O)Nc1cc(Br)cc(C(F)(F)F)c1)CC2 (stereo not drawn) | -1.82% | -2.4% | -2.02%
CC1CN(CCCn2c3ccccc3c3ccc(C(=O)CCCN(C)C)cc32)CC(C)N1 (stereo not drawn) | 1.15% | 1.4% | 1.24%
COc1cc2ccccc2cc1CNCCCCCCNCc1cc2ccccc2cc1OC | 5.18% | 6.05% | 5.15%
CN(C)c1ccc(-c2csc(C(=O)NCC3CCN(CCC(C)(C)C)C3)c2)cc1 (stereo not drawn) | -0.84% | -0.06% | 0.06%
CCNC(=O)Nc1cccc(-c2ccc(-c3nc4cccc(C)c4[nH]3)s2)c1 | 1.49% | 1.4% | 0.03%
O=C(Nc1ccc(CCN2CCC(c3nc(COCC(F)(F)F)c(-c4ccccc4)o3)CC2)cc1)c1ccc(F)cc1 | 2.62% | 2.23% | -0.66%
CCCc1ccc(S(=O)(=O)Nc2ccc3c(c2)CCC3)cc1 | 1.93% | 4.05% | 3.52%
COc1ccc(Oc2cnc(N)nc2N)c(C(C)C)c1 | 4.31% | 5.88% | 2.01%
CCN(c1ccccc1)S(=O)(=O)c1ccc(NC(=O)c2cc(-c3cc(C)ccc3O)n[nH]2)cc1 | -1.82% | 5.38% | -1.84%
COc1ccc2ncc(F)c(CCN3CCC(CNC(=O)C(=O)c4c[nH]c5ccccc45)CC3)c2n1 | 6.8% | 7.49% | 1.37%
CN1CCN(c2nc(NCCc3ccc(O)cc3)nc(NCc3ccccc3-c3ccc(C(F)(F)F)cc3)n2)CC1 | 1.59% | 2.22% | 3.13%
Cc1cccc(Nc2c(-c3cc(Br)ccc3O)nc3ncccn23)c1 | 0.12% | -0.3% | -1.33%
CCN(CC)CCCC(C)Nc1ccnc2[nH]c3ccccc3c12 (stereo not drawn) | 6.4% | 6.62% | 4.63%
O=C(Cn1c(CCc2cccc(F)c2F)nc(=O)c2ccccc21)N(Cc1ccc(-c2ccc(C(F)(F)F)cc2)cc1)C1CCN(C2CCOCC2)CC1 | 1.91% | 2.37% | 1.17%
CCOc1cc(C(=O)N[C@@H](Cc2ccccc2)[C@H](O)CNCc2cc(OC)cc(OC)c2)cc(N2CCCS2(=O)=O)c1 | -0.26% | -0.9% | 1.04%
NC(=O)c1ccc(C(=O)Nc2cccc(-c3ccc(-c4nc5cc(C(F)(F)F)ccc5[nH]4)cc3)c2)cc1 | -2.41% | -0.2% | -2.73%
COc1ccc2ccccc2c1C=NNc1ccnc2cc(Cl)ccc12 | 1.99% | 0.95% | 1.17%
Cc1ccc(CN2CCN(c3cc4c(cc3Cl)CCN4C(=O)Cc3ccc(Cl)c(NC(=O)Nc4cccc(C#N)c4)c3)CC2)cc1 | -1.29% | -1.46% | -0.62%
